Consider 45 compounds from PubChem BioAssay AID1362 (SRMLSC, 2008).

The assay is described as follows: growth inhibition of WT strain, primary screen, mitochondrial fusion inhibitor project, WT and mutant strains, chemical genetic (AID 1362). As to conditions: mitochondrial fusion phenotypic screen, at 10 µM.
Where [1] appears, read: WT strain, growth inhibition, stronger effect = higher value.

Hit rate of the full screen: of about 190,000 compounds, about 4,000 (2.1%) were called active. Rule as the data show it: active = inhibition above about 58%; inactive = the rest, inconclusive results apart; tested in S. cerevisiae. The entries come from a sample that favours actives as a whole.

Take `O=c1cc(N2CCN(Cc3ccccc3)CC2)c(-c2ccccc2)n[nH]1`: the inhibition (commonly the relative decrease from the control value, in per cent) was -12.8% (inactive) under setting [1] and -10.6% (mutant strain inhibition).

For `Cc1ccc(C(NC(=O)N2CCCC2)C(Cl)(Cl)Cl)cc1F` (stereo not given), the inhibition runs as follows: under setting [1], 10.1% (inactive); (mutant strain inhibition) 18.2%.

Regarding `Cc1ccccc1CN1C[C@@H]2C[C@@H](c3ccc4nsnc4c3)N3CCC[C@@]23C1=O`, the inhibition under setting [1] was 7.94% (inactive) and the inhibition (mutant strain inhibition) came out at 5.04%.

Consider `O=C(N/N=C/c1ccc([N+](=O)[O-])cc1)C(=O)N1CCCC1`, for which the inhibition under setting [1] is 11.1% (inactive) and the inhibition (mutant strain inhibition) came to 10.6%.

On to `Cc1ccc(CN(Cc2cccnc2)C(=S)Nc2cccc(Cl)c2C)cc1`, for which the inhibition is 73.9% (active) under setting [1] and 36.3% (mutant strain inhibition).

Turning to `O=C(c1ccc(Cl)c([N+](=O)[O-])c1)N1CCN(c2ccccc2)CC1`, the inhibition is 65.8% (inactive) under setting [1] and 70.4% (mutant strain inhibition).

For `O=S1(=O)CC/C(=N\Nc2ccc(F)cc2)c2ccsc21`, the inhibition runs as follows: under setting [1], 26.2% (inactive); (mutant strain inhibition) 34.7%.

Consider `O=C1OC(OC(=O)c2ccccc2Br)C(N2CCOCC2)=C1Cl` (stereo not given), for which the inhibition is -3.78% (inactive) under setting [1] and 5.3% (mutant strain inhibition).

For `Cc1ccc(NC(=O)CN(C)Cc2ccc(F)cc2)c([N+](=O)[O-])c1`, the inhibition under setting [1] is 22% (inactive) and the inhibition (mutant strain inhibition) was 0.15%.

As for `O=C(OCC(=O)N1CCOCC1)c1ccc(N2CCOCC2)c([N+](=O)[O-])c1`, the inhibition under setting [1] was -7.83% (inactive) and the inhibition (mutant strain inhibition) was -1.16%.

Turning to `OC(COc1ccc(CN2CCSCC2)cc1)CN1CCCCC1` (stereo not given), the inhibition is -6.41% (inactive) under setting [1] and 3.34% (mutant strain inhibition).

For `OCC1(Cc2ccccc2)CCN(Cc2cc3ccccc3o2)CC1`, the inhibition is 24.3% (inactive) under setting [1] and 36.2% (mutant strain inhibition).

For the compound `N#Cc1cccc(Nc2c3c(nc4ccccc24)CCCC3)c1`, the inhibition runs as follows: under setting [1], -0.59% (inactive); (mutant strain inhibition) 6.35%.

Regarding `O=C(c1ccc(C(F)(F)F)cc1)C1CCCN(C(=O)c2csnn2)C1` (stereo not given), the inhibition under setting [1] was 7.52% (inactive) and the inhibition (mutant strain inhibition) amounted to 10.7%.

As for `CCC(=O)NC(=S)Nc1ccc(NC(=O)c2ccco2)c(Cl)c1`, the inhibition is, setting by setting: under setting [1], 8.3% (inactive); (mutant strain inhibition) -0.75%.

Turning to `C/C(=N\NC(=O)c1cccc(N2CCCC2=O)c1)c1ccc(N)cc1`, the inhibition by setting is: under setting [1], -2.44% (inactive); (mutant strain inhibition) -3.4%.

For the compound `Clc1ccc(CSc2nnc(/C=C/c3ccccc3)o2)c(Cl)c1`, the inhibition runs as follows: under setting [1], 38% (inactive); (mutant strain inhibition) 26.7%.

With `O=C1Nc2ccc([N+](=O)[O-])cc2C1=Nc1cccc(CO)c1`, the inhibition by setting is: under setting [1], 0.18% (inactive); (mutant strain inhibition) 6.98%.

With `O=C(c1ccco1)N1CCN(C(=O)C2c3ccccc3Oc3ccccc32)CC1`, the inhibition by setting is: under setting [1], 71.1% (active); (mutant strain inhibition) 6.75%.

`Cc1ccc(NC(=S)NCc2ccccc2Cl)c(C)c1`: the inhibition is 41% (inactive) under setting [1] and -1.48% (mutant strain inhibition).

Regarding `CCc1ccc(-c2nn(-c3ccccc3)cc2CSC(=N)N)cc1`, the inhibition is 90.2% (active) under setting [1] and 35.6% (mutant strain inhibition).

For `O=C(NCCOc1ccccc1)c1ccccc1`, the inhibition by setting is: under setting [1], 3.33% (inactive); (mutant strain inhibition) 5.23%.

On to `O=C(NC1CC1)c1ccc(-c2ccccc2)cc1`, for which the inhibition runs as follows: under setting [1], -18.3% (inactive); (mutant strain inhibition) 8.3%.

On to `COc1ccc(CN(C)C(=S)Nc2ccc(Cl)cc2Cl)cc1`, for which the inhibition reads like this: under setting [1], 22.4% (inactive); (mutant strain inhibition) 21.9%.

`CC1CCN(C(=O)c2ccc(CSc3ccc(Cl)cc3)cc2)CC1`: the inhibition is 75.2% (active) under setting [1] and 26.4% (mutant strain inhibition).

On to `CN1CCN(S(=O)(=O)c2cccc(C(=O)N3CCc4ccccc43)c2)CC1`, for which the inhibition under setting [1] is -3.09% (inactive) and the inhibition (mutant strain inhibition) stood at -6.02%.

With `CSc1ccccc1NC(=O)CN(C)CC(=O)Nc1ccc(Cl)cc1[N+](=O)[O-]`, the inhibition was 70% (active) under setting [1] and 21.8% (mutant strain inhibition).

As to `COc1ccccc1N1CCN(/N=C\C(Br)=C\c2ccccc2)CC1`, the inhibition reads like this: under setting [1], 15.4% (inactive); (mutant strain inhibition) 14.3%.

Take `COCCOCCn1cnc2ccccc21`: the inhibition was -10.3% (inactive) under setting [1] and -7.09% (mutant strain inhibition).

For the compound `CC(C)(c1ccccc1)c1ccc(OCCN)cc1`, the inhibition by setting is: under setting [1], 79.8% (active); (mutant strain inhibition) 43.4%.

With `CN(C)CCCNC(=S)NCc1ccc(Cl)cc1`, the inhibition runs as follows: under setting [1], -0.46% (inactive); (mutant strain inhibition) 2.88%.

As for `CCn1c(SCC(=O)Nc2cc(C)ccc2C)nnc1-c1cnccn1`, the inhibition was 62.3% (active) under setting [1] and 14.8% (mutant strain inhibition).

For `O=c1[nH]n(-c2cccc(Cl)c2)c2ncccc12`, the inhibition under setting [1] is 3.71% (inactive) and the inhibition (mutant strain inhibition) was determined as 33.7%.

As for `CC(C)NC(=S)N1CCN(S(C)(=O)=O)CC1`, the inhibition is -2.96% (inactive) under setting [1] and 11.2% (mutant strain inhibition).

For `CCOc1cc(NC(=O)CCl)c(OCC)cc1NC(C)=O`, the inhibition under setting [1] is -12.2% (inactive) and the inhibition (mutant strain inhibition) was 11.6%.

Consider `Cn1c(N)c(C(=O)COC(=O)c2ccccc2NCc2ccco2)c(=O)n(C)c1=O`, for which the inhibition under setting [1] was 12.2% (inactive) and the inhibition (mutant strain inhibition) is -19.6%.

As for `Cc1ccccc1NC(=O)NNC(=O)OC(C)(C)C`, the inhibition is -2.03% (inactive) under setting [1] and -7.53% (mutant strain inhibition).

As to `Cc1ccc2nc(-c3ccccc3)cc(C(=O)O)c2c1`, the inhibition is 3.84% (inactive) under setting [1] and 0.25% (mutant strain inhibition).

As for `Clc1ccc(COn2c(-c3ccc(Cl)cc3Cl)nc3ncccc32)cc1`, the inhibition was 73.2% (active) under setting [1] and 48.6% (mutant strain inhibition).

As for `COc1ccc(-c2ccc(CCC(=O)O)n2-c2ccc(O)cc2)cc1`, the inhibition is, setting by setting: under setting [1], -12.3% (inactive); (mutant strain inhibition) -2.11%.

As for `C=CCc1cccc2cc(C(=O)NC3CCCC3)c(=O)oc12`, the inhibition under setting [1] was 3.26% (inactive) and the inhibition (mutant strain inhibition) was 9.03%.

On to `c1ccc(-c2cn3c(n2)CCc2ccc4cccnc4c2-3)cc1`, for which the inhibition is, setting by setting: under setting [1], 67.5% (active); (mutant strain inhibition) 4.75%.

`COc1ccc(NC(=O)COc2ccc(C(=O)OCC(=O)N(C)C3CCS(=O)(=O)C3)cc2OC)cc1` (stereo not given): the inhibition reads like this: under setting [1], -3.64% (inactive); (mutant strain inhibition) 1.53%.

On to `CCc1nc2ccccc2c(C(=O)NCc2ccc(OC)cc2)c1C`, for which the inhibition was -7.63% (inactive) under setting [1] and -13.1% (mutant strain inhibition).

As to `CS(=O)(=O)N(CC(=O)N/N=C/c1ccccn1)c1ccc(Oc2ccccc2)cc1`, the inhibition runs as follows: under setting [1], 13% (inactive); (mutant strain inhibition) 10.6%.
